Test results taken from PubChem BioAssay AID1159580 (chemical genetic matrix, 2015).
Values joined by “and” are separate entries in the source; they are usually repeats but may differ in a detail not shown here. Equal values may be shown once. In all, about 5,500 compounds went through this assay and about 2,000 (36%) were called active. Roughly 18% stayed inconclusive and do not appear here. No stated cut-off is given here; in the data, active means normalized growth mostly below about 0.91 (no sharp cut-off); inconclusive means no clear call, values can overlap the other calls; inactive means mostly above about 0.92. The list shows a part of the results.

Assay: chemical genetic growth profiling, strain panel (AID 1159580);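 further: tested at 20 µM; growth read once vehicle control cultures reached saturation at 30 °C; 1 = growth at the plate median or of vehicle wells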
Conditions: S. cerevisiae deletion strains, growth OD

Measured: normalized growth

C[N+]12CCC(CC1)C(OC(=O)C(O)(c1ccccc1)c1ccccc1)C2 (configuration not stated)
inactive: locus YAL013W, strain DEP1, stronger effect = lower value 0.995 | locus YAL021C, strain ccr4, stronger effect = lower value 0.983 | locus YAL026C, strain drs2, stronger effect = lower value 1.01 | locus YAL030W, strain snc1, stronger effect = lower value 0.985 | locus YBL061C, strain skt5, stronger effect = lower value 0.968 | locus YBR009C, strain hhf1, stronger effect = lower value 0.989 | locus YBR021W, strain FUR4, stronger effect = lower value 0.99 | locus YBR023C, strain chs3, stronger effect = lower value 0.987 | locus YBR171W, strain sec66, stronger effect = lower value 0.957 | locus YBR229C, strain ROT2, stronger effect = lower value 0.989 | locus YBR231C, strain swc5, stronger effect = lower value 0.995 | locus YBR279W, strain paf1, stronger effect = lower value 0.985 | locus YCL011C, strain gbp2, stronger effect = lower value 0.951 | locus YCL016C, strain dcc1, stronger effect = lower value 0.956 | locus YCL029C, strain bik1, stronger effect = lower value 0.956 | locus YCL061C, strain MRC1, stronger effect = lower value 0.992 | locus YCL069W, strain vba3, stronger effect = lower value 0.998 | locus YCR088W, strain abp1, stronger effect = lower value 0.984 | locus YDL005C, strain med2, stronger effect = lower value 0.974 | locus YDL035C, strain GPR1, stronger effect = lower value 1.03 | locus YDL040C, strain nat1, stronger effect = lower value 0.993 | locus YDL074C, strain BRE1, stronger effect = lower value 0.975 | locus YDL101C, strain DUN1, stronger effect = lower value 0.975 | locus YDL134C, strain PPH21, stronger effect = lower value 0.981 | locus YDL185W, strain tfp1, stronger effect = lower value 0.974 | locus YDL192W, strain arf1, stronger effect = lower value 0.992 | locus YDR001C, strain nth1, stronger effect = lower value 0.978 | locus YDR069C, strain doa4, stronger effect = lower value 0.982 | locus YDR101C, strain arx1, stronger effect = lower value 0.971 | locus YDR137W, strain rgp1, stronger effect = lower value 0.975 | locus YDR150W, strain NUM1, stronger effect = lower value 0.996 | locus YDR159W, strain sac3, stronger effect = lower value 1.01 | locus YDR162C, strain NBP2, stronger effect = lower value 1 | locus YDR195W, strain ref2 0.983 | locus YDR297W, strain sur2, stronger effect = lower value 0.976 | locus YDR318W, strain mcm21, stronger effect = lower value 0.975 | locus YDR334W, strain swr1, stronger effect = lower value 0.938 | locus YDR335W, strain msn5, stronger effect = lower value 0.971 | locus YDR388W, stronger effect = lower value 0.984 | locus YDR392W, strain spt3, stronger effect = lower value 0.922 | locus YDR502C, strain sam2, stronger effect = lower value 0.987 | locus YEL003W, strain gim4, stronger effect = lower value 0.987 | locus YEL037C, strain rad23, stronger effect = lower value 0.988 | locus YEL061C, strain CIN8 (second series), stronger effect = lower value 0.987 | locus YEL061C, strain CIN8, stronger effect = lower value 0.993 | locus YER015W, strain faa2, stronger effect = lower value 0.987 | locus YER016W, strain bim1, stronger effect = lower value 0.989 | locus YER110C, stronger effect = lower value 0.975 | locus YER111C, strain swi4, stronger effect = lower value 0.987 | locus YER155C, strain BEM2 (second series), stronger effect = lower value 1.01 | locus YER155C, strain BEM2, stronger effect = lower value 0.983 | locus YER167W, strain BCK2, stronger effect = lower value 0.992 | locus YFR010W, strain ubp6, stronger effect = lower value 0.981 | locus YGL078C, strain dbp3, stronger effect = lower value 0.992 | locus YGL086W, strain mad1, stronger effect = lower value 1 | locus YGL167C, strain pmr1, stronger effect = lower value 0.976 | locus YGL173C, strain kem1, stronger effect = lower value 0.974 | locus YGL227W, strain vid30, stronger effect = lower value 0.979 | locus YGL240W, strain doc1, stronger effect = lower value 0.981 | locus YGL248W, strain PDE1, stronger effect = lower value 0.99 | locus YGL253W, strain hxk2, stronger effect = lower value 0.966 | locus YGR078C, strain PAC10, stronger effect = lower value 0.983 | locus YGR135W, strain pre9, stronger effect = lower value 0.971 | locus YGR229C, strain SMI1, stronger effect = lower value 1 | locus YGR252W, strain gcn5, stronger effect = lower value 1.09 | locus YHR013C, strain ard1, stronger effect = lower value 0.962 | locus YHR027C, strain rpn1, stronger effect = lower value 0.974 | locus YHR030C, strain SLT2, stronger effect = lower value 0.988 and 0.977 | locus YHR079C, strain IRE1 (second series), stronger effect = lower value 0.97 | locus YHR079C, strain IRE1, stronger effect = lower value 1 | locus YHR094C, strain hxt1, stronger effect = lower value 0.982 | locus YHR129C, strain ARP1, stronger effect = lower value 0.99 | locus YHR142W, strain chs7, stronger effect = lower value 0.944 | locus YHR200W, strain rpn10, stronger effect = lower value 0.979 | locus YIL066C, strain RNR3, stronger effect = lower value 0.983 | locus YIL073C, strain SPO22, stronger effect = lower value 0.972 | locus YIL125W, strain kgd1, stronger effect = lower value 0.994 | locus YIR030C, strain dcg1, stronger effect = lower value 0.971 | locus YJL092W, strain hpr5, stronger effect = lower value 0.985 | locus YJL095W, strain BCK1 (second series), stronger effect = lower value 0.981 | locus YJL095W, strain BCK1, stronger effect = lower value 0.967 and 0.963 | locus YJL115W, strain asf1, stronger effect = lower value 0.968 | locus YJL129C, strain trk1, stronger effect = lower value 0.974 | locus YJL134W, strain LCB3, stronger effect = lower value 0.994 | locus YJL154C, strain vps35, stronger effect = lower value 0.98 | locus YJL164C, strain tpk1, stronger effect = lower value 0.979 | locus YJL166W, strain qcr8, stronger effect = lower value 0.95 | locus YJL168C, strain set2, stronger effect = lower value 0.984 | locus YJL187C, strain SWE1 (second series), stronger effect = lower value 0.974 | locus YJL187C, strain SWE1, stronger effect = lower value 0.988 | locus YJR043C, strain POL32, stronger effect = lower value 0.99 | locus YJR066W, strain TOR1, stronger effect = lower value 0.987
